CYP2C19 inh = blockers of cytochrome P450 2C19 activity – biochemical, luminescence, ADME assay, primary screen. inhibition, % at 5 µM. CYP2C19 Supersomes, luciferin-H EGE luminescence, 30 min. P33261. hit rate 21% among 96,000;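 active means CYP2C19 inhibition above a set limit at 5 µM in the primary screen, cut at about 50% in these data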;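 further: plate controls were negative control wells for no effect and 2.5 mM tranylcypromine positive control for full effect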
CYP2C19 activ = human CYP2C19 activators, primary screen, biochemical, luminescence; Cytochrome P450 2C19 (Homo sapiens), P33261; recombinant CYP2C19, luciferin-H EGE luminescence; active compounds read high; 0 = fully inhibited enzyme, 1 = untreated enzyme; activation factor at 5 µM; 96,000 tested, under 10 active;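 active means activation factor of at least 2 at 5 µM in the primary screen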;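 further: 0 = wells with 2.5 mM tranylcypromine and 1 = vehicle-only wells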
PostGolgi ctrl = growth inhibition of yeast control strain, primary screen, counter-screen for post-Golgi transport modulator project; efflux-deficient yeast background strain, growth absorbance A615, 16 h; inhibition, % at 10 µM; hit rate 5% among 98,000; AID 738, 2007
CYP2C9 act = human CYP2C9 activators, primary screen, biochemical, luminescence; activation factor at 5 µM; recombinant CYP2C9, luciferin-H conversion; active compounds read high; factor 1 = untreated enzyme, 0 = blocked; hit rate 1.4% among 96,000;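 active means activation factor of 2 or more for CYP2C9 at a 5 µM dose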;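 further: 0 = sulfaphenazole-blocked wells and 1 = vehicle-only wells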
Target sequence (P11712 whole entry, looked up): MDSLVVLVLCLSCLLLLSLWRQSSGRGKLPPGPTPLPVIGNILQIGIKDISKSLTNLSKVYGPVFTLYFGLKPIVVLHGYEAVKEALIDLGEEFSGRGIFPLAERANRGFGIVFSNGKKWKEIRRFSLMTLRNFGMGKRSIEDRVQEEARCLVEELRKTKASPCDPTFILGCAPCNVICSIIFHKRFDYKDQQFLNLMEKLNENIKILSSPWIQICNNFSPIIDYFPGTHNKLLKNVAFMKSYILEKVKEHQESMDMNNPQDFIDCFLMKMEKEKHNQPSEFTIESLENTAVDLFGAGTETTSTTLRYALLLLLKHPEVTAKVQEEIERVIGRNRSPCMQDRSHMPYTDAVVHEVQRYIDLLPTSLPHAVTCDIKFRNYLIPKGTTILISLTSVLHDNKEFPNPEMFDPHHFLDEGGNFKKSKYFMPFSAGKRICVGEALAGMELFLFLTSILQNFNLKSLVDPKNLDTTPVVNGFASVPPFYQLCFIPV
CYP2C9 inh = blockers of cytochrome P450 2C9 activity – biochemical, luminescence, ADME assay, primary screen. P11712. CYP2C9 Supersomes, luciferin-H conversion. inhibition, % at 5 µM. hit rate 20% among 96,000. AID 777, 2007;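 active means blocking of liver enzyme CYP2C9 beyond about 50% at 5 µM, limit read from the data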
PostGolgi yeast = phenotypic screen on post-Golgi transport, primary screen. hit rate 0.9% among 98,000. post-Golgi transport phenotypic cell assay. inhibition, % at 10 µM. AID 739, 2007;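 further: yeast cells grown in 1536-well plates; yeast grown about 18 h at 30C before absorbance read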
* hit, by the source's call. Rows were chosen to be rich in hits. Some 32% of all compounds tested hit in one or more screens of this group. Unless noted, no stated cut-off is given here; in the data, active means inhibition above about 30%; inactive means the rest.

What do the screens show for `Cc1ccc(SCC(=O)N2CCCC2)cc1`?
CYP2C19 inh: 27; CYP2C19 activ: 0.7; PostGolgi ctrl: 1; CYP2C9 act: 1; CYP2C9 inh: 3; PostGolgi yeast: 1

Results for CCOC(=O)N1CCN(c2ccc(C(=O)c3ccccc3)cc2F)CC1 ?
CYP2C19 inh: 76*; CYP2C19 activ: 0.2; PostGolgi ctrl: -1; CYP2C9 act: 0.1; CYP2C9 inh: 87*; PostGolgi yeast: 7

What do the screens show for `CN1CCN(CC(=O)Nc2ccc(Oc3ccccc3)cc2)CC1`?
CYP2C19 inh: 8; CYP2C19 activ: 0.9; PostGolgi ctrl: 28; CYP2C9 act: 1; CYP2C9 inh: 0; PostGolgi yeast: 10

Results for Cc1ccc(S(=O)(=O)N/N=C/c2ccc(OCC(=O)Nc3ccccc3Cl)cc2)cc1 ?
CYP2C19 inh: 30; CYP2C19 activ: 0.7; PostGolgi ctrl: 21; CYP2C9 act: 0.2; CYP2C9 inh: 84*; PostGolgi yeast: 24

How did COc1ccc(OC)c(NC(=O)c2ccc(NC(C)=O)cc2)c1 do in these assays?
CYP2C19 inh: -1; CYP2C19 activ: 1; PostGolgi ctrl: 5; CYP2C9 act: 2.6*; CYP2C9 inh: -162; PostGolgi yeast: 0

How did COc1ccc(CNS(=O)(=O)c2cccc(S(=O)(=O)N3CCOCC3)c2)cc1 do in these assays?
CYP2C19 inh: 58*; CYP2C19 activ: 0.4; PostGolgi ctrl: 4; CYP2C9 act: 0.5; CYP2C9 inh: 46; PostGolgi yeast: 15

How did COCCN1Cc2cccc(C(=O)Nc3ccc4c(c3)OCCO4)c2C1=O do in these assays?
CYP2C19 inh: 12; CYP2C19 activ: 0.9; PostGolgi ctrl: 14; CYP2C9 act: 0.7; CYP2C9 inh: 32; PostGolgi yeast: -1

How did Cc1cc(NC(=O)c2cc(C3CC3)on2)n(-c2ccccc2)n1 do in these assays?
CYP2C19 inh: 24; CYP2C19 activ: 0.8; PostGolgi ctrl: 10; CYP2C9 act: 0.9; CYP2C9 inh: 13; PostGolgi yeast: -4

How did COc1ccc(OC)c(NC(=O)CSc2ncccc2C(=O)O)c1 do in these assays?
CYP2C19 inh: -14; CYP2C19 activ: 1.1; PostGolgi ctrl: -4; CYP2C9 act: 1.1; CYP2C9 inh: -12; PostGolgi yeast: -4

Results for CC1CC1C(=O)OCc1cc(=O)n2cc(Br)ccc2n1 (stereo not given) ?
CYP2C19 inh: 63*; CYP2C19 activ: 0.4; PostGolgi ctrl: 10; CYP2C9 act: 0.6; CYP2C9 inh: 36; PostGolgi yeast: 1

How did CCCCN(CC)CCCNC(=O)Cn1nc(Cc2cccnc2)c2ccccc2c1=O do in these assays?
CYP2C19 inh: 2; CYP2C19 activ: 1; PostGolgi ctrl: 0; CYP2C9 act: 0.9; CYP2C9 inh: 11; PostGolgi yeast: 18

How did COC(=O)c1ccccc1NC(=O)CCS(=O)(=O)c1ccc(Br)s1 do in these assays?
CYP2C19 inh: 62*; CYP2C19 activ: 0.4; PostGolgi ctrl: 24; CYP2C9 act: 1.1; CYP2C9 inh: -6; PostGolgi yeast: -25

What do the screens show for `CC(C)(C)OC(=O)N1CCC[C@H]1c1nnc(SCc2ccccc2Cl)o1`?
CYP2C19 inh: 33; CYP2C19 activ: 0.7; PostGolgi ctrl: 11; CYP2C9 act: 0.6; CYP2C9 inh: 37; PostGolgi yeast: 9

How did COc1ccccc1N1CCN(C(=O)c2oc3ccccc3c2C)CC1 do in these assays?
CYP2C19 inh: 13; CYP2C19 activ: 0.9; CYP2C9 act: 1.1; CYP2C9 inh: -10

What do the screens show for `CCC1S/C(=C(\C#N)C(=O)NCc2ccco2)N(c2ccc(F)cc2)C1=O` (stereo not given)?
CYP2C19 inh: 25; CYP2C19 activ: 0.7; PostGolgi ctrl: -7; CYP2C9 act: 0.9; CYP2C9 inh: 10; PostGolgi yeast: 4

How did O=C(OCc1nnc(-c2ccccc2)o1)C1CCN(S(=O)(=O)c2cccs2)CC1 do in these assays?
CYP2C19 inh: 38; CYP2C19 activ: 0.6; PostGolgi ctrl: 1; CYP2C9 act: 0.2; CYP2C9 inh: 79*; PostGolgi yeast: 0

How did CCOC(=O)c1sc2ncnc(N3CCN(C(=O)OCC)CC3)c2c1C do in these assays?
CYP2C19 inh: 37; CYP2C19 activ: 0.6; PostGolgi ctrl: 36*; CYP2C9 act: 0.2; CYP2C9 inh: 76*; PostGolgi yeast: 3

How did O=C(c1cccc(N2C(=O)C3CC=CCC3C2=O)c1)N1CCN(c2ccccc2)CC1 (stereo not given) do in these assays?
PostGolgi ctrl: 5; PostGolgi yeast: 6

Results for O=C(Nc1nncs1)C1c2ccccc2Oc2ccccc21 ?
CYP2C19 inh: 54*; CYP2C19 activ: 0.5; PostGolgi ctrl: 0; CYP2C9 act: 0.7; CYP2C9 inh: 34; PostGolgi yeast: 5

What do the screens show for `CCOC(=O)c1sc(NC(=O)CN(CC)CC)c(C(=O)OCC)c1C`?
CYP2C19 inh: 20; CYP2C19 activ: 0.8; PostGolgi ctrl: -11; CYP2C9 act: 0.2; CYP2C9 inh: 76*; PostGolgi yeast: -9

How did Cc1ccn2c(NCc3ccc4c(c3)OCO4)c(-c3ccc(O)cc3)nc2c1 do in these assays?
CYP2C19 inh: 18; CYP2C19 activ: 0.8; PostGolgi ctrl: 36*; CYP2C9 act: 0.8; CYP2C9 inh: 17; PostGolgi yeast: 0

Results for O=C(COC(=O)c1ccc(Cl)s1)c1cc2ccccc2o1 ?
CYP2C19 inh: 70*; CYP2C19 activ: 0.3; PostGolgi ctrl: 12; CYP2C9 act: 0.6; CYP2C9 inh: 43; PostGolgi yeast: -4

How did COC(=O)c1ccccc1NC(=O)CSc1nccn1C do in these assays?
CYP2C19 inh: 85*; CYP2C19 activ: 0.1; PostGolgi ctrl: 6; CYP2C9 act: 0.9; CYP2C9 inh: 7; PostGolgi yeast: -6

What do the screens show for `CN(CCNC(=O)C1CCN(S(=O)(=O)c2cnc[nH]2)CC1)Cc1ccccc1`?
CYP2C19 inh: 40; CYP2C19 activ: 0.6; PostGolgi ctrl: 5; CYP2C9 act: 0.5; CYP2C9 inh: 52*; PostGolgi yeast: -1

Results for CC(=O)N(c1cccc(C)c1)C1SC(=O)N(c2ccccc2)C1=O (stereo not given) ?
CYP2C19 inh: 68*; CYP2C19 activ: 0.3; PostGolgi ctrl: 15; CYP2C9 act: 0.6; CYP2C9 inh: 44; PostGolgi yeast: 22

How did CC(C)C(=O)NC(c1ccccc1Cl)c1c(O)ccc2ccccc12 (stereo not given) do in these assays?
CYP2C19 inh: 22; CYP2C19 activ: 0.8; PostGolgi ctrl: -3; CYP2C9 act: 0.9; CYP2C9 inh: 12; PostGolgi yeast: -9
